tested on: MAST1; settings: concentration: 1 μM,replicates: in singlicate; n = 1
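Note: KINOMEscan kinase panel screen.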

Row | Compound | %Inh [%]
1 | CC(=O)Nc1ccc(-c2cc3ncnc(SCC(=O)O)c3s2)cc1 | 0
2 | Cn1ccc2ncnc(Oc3ccc(NC(=O)Nc4cc(C(C)(C)C)on4)c(Cl)c3)c21 | 0
3 | O=C(Nc1cccc(Oc2ccc3nccn3n2)c1)Nc1cccc(C(F)(F)F)c1 | 0
4 | COC(=O)c1cccc(NC(=O)NC2CCN(c3ccnc(NCc4ccc(F)cc4)n3)CC2)c1 [GSK1379860] | 0
5 | CN(c1cccc(CNc2nc(Nc3ccc4c(c3)CC(=O)N4)ncc2C(F)(F)F)c1)S(C)(=O)=O | 0
6 | Cn1ccc2ncnc(Oc3ccc(NC(=O)Nc4cccc(C(F)(F)F)c4)c(Cl)c3)c21 | 0
7 | C[C@@H](Oc1cc(-n2cnc3cc(-c4cnn(C)c4)ccc32)sc1C(N)=O)c1ccccc1Cl [GSK580432] | 0
8 | COC(=O)Nc1nc2cc(Oc3ccc(NC(=O)Nc4cc(C(F)(F)F)ccc4Cl)cc3)ccc2[nH]1.Cl [GW697465] | 14
9 | O=c1[nH]cc(-c2ccc(O)cc2)c2sc(-c3ccncc3)cc12 [GSK1033723] | 0
10 | C[C@@H]1CCN(C(=O)N2CCCC2)C[C@@H]1N(C)c1ncnc2[nH]ccc12 | 0
11 | COc1ccc(Nc2nccc(N3CCC(NC(=O)c4cccc(C#N)c4)C3)n2)cc1 (stereo not drawn) [GSK1379730] | 0
12 | CN(c1ccccc1CNc1nc(Nc2ccc3c(c2)CC(=O)N3)ncc1C(F)(F)F)S(C)(=O)=O | 0
